Rows were chosen to be rich in hits. Some 7.4% of all compounds tested hit in one or more screens of this group.
NPC1 promoter act = activators of NPC1 promoter | Huh7 NPC1 promoter luciferase reporter, 24 h | Potency, µM (top dose mostly 9.22 µM), for the others: at the top dose activation, most hits filed as activators | 320,000 tested, 2.4% active | AID 485313; further: % of control where 0% means no effect; nearly all actives have a fitted effect of over 60% in size
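Huh7 reporter cells (NPC1 promoter driving luciferase) are dosed with compound for 24 h at 37 °C, 5% CO2; luciferase detection reagent is then added and luminescence measured after 10 min at ambient temperature.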
FLuc counter = counter-screen for miR-21 project: firefly luciferase inhibitors or activators; P08659; purified FLuc, Km substrates, luminescence inhibition; Potency, µM (highest dose often 57.5 µM), without a hit: top-dose activity change, negative = inhibition, most hits filed as inhibitors; 360,000 tested, 6.9% active; AID 588342;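 further: plate controls were vehicle for no effect and reference inhibitor for full effect; nearly all actives have a fitted effect of over 55% in size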
Target sequence (P08659 whole entry, looked up): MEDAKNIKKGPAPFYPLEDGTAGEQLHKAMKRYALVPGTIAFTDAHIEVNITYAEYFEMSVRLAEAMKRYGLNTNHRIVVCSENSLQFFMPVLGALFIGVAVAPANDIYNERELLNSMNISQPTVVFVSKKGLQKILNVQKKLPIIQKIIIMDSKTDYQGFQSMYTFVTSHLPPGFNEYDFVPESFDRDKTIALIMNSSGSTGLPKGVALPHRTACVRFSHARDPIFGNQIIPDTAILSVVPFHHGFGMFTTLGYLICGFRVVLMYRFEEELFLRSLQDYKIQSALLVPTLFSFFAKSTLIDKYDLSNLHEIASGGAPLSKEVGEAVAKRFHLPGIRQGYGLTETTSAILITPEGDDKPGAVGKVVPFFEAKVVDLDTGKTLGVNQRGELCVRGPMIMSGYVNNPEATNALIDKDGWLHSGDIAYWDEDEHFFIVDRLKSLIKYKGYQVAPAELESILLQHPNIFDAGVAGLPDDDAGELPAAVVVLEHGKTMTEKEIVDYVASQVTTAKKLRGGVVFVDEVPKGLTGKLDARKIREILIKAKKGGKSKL
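Purified P. pyralis luciferase, 10 nM final, with Km-level 10 uM D-luciferin and 10 uM ATP in 50 mM Tris acetate pH 7.5, 10 mM Mg acetate, 0.01% Tween-20, 0.05% BSA; 6-point qHTS titration about 60 µM downward; luminescence read.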
SMN2 splice up = SMN2 splice variant enhancement; HEK293 SMN2-luciferase splicing reporter, luminescence, 30-36 h; Potency, µM (top dose mostly 46.1 µM), inactives show at the highest dose activity change, positive = activation, most hits filed as activators; 210,000 tested, 2.8% active; AID 1458; further: % of control where 0% means no effect; nearly all actives have a fitted effect of over 55% in size
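HEK293 cells carry an SMN2 […]–luciferase reporter in which exon 7 inclusion puts luciferase in frame. Cells were plated 10-12 h before compound addition, then incubated 30-36 h at 37C. ONE-Glo luminescence was read; sodium butyrate at 4.5 mM final served as control.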
ELG1 genotoxic = induces genotoxicity in HEK293T cells with luciferase-tagged ELG1; HEK293T ELG1-luciferase reporter, luminescence, 16 h; Potency, µM (titrated, usually from 46 µM), without a hit: at the top dose activity change, positive = activation, actives largely listed as activators; 330,000 tested, 1.3% active; AID 504466; further: % of control where 0% means no effect; nearly all actives have a fitted effect of over 60% in size
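HEK293T cells expressing luciferase-tagged ELG1 were treated with compound or DMSO for 16 hr at 37°C. Luciferase activity was then read after 30 min with ONE-Glo at room temperature; rising signal flags genetic stress.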
Rab9 promoter act = Rab9 promoter activation; Huh7 Rab9 promoter-luciferase reporter, luminescence, 24 h; Potency, µM (series often up to 9.22 µM), without a hit: at the highest dose activation, negative = inhibition, actives largely listed as activators; 320,000 tested, 2.8% active; further: % of control where 0% means no effect; nearly all actives have a fitted effect of over 60% in size
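Cells were plated at 1500 per well in reduced-serum medium with 10% FBS and left 2 h. Compound in DMSO was then added for 24 h at 37 °C. Reporter signal was read by luminescence after 10 min with luciferase detection reagent.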
Numbers without * were called inactive; ? = inconclusive; . = no result shown; [ ] = dose if it differs, or a comment. The call rests on the fitted dose curve; in most records, active means well fitted curve in the direction sought with a large enough effect; inconclusive means small, poorly fitted or top-dose-only effect, or another doubt; inactive means no such curve, though single readings can be large; an effect the other way counts as inactive or inconclusive. Potency means the concentration at half of the fitted maximal effect.

SMILES | NPC1 promoter act | FLuc counter | SMN2 splice up | ELG1 genotoxic | Rab9 promoter act
Cc1ccc(S(=O)(=O)N2CCN(C(=O)CN3C(=O)NC4(CCCC4)C3=O)CC2)c(C)c1 | -1% | 3% | . | -6% | 1%
COc1ccccc1CNS(=O)(=O)c1ccc2c(c1)CC(C)N2C(C)=O (stereo not drawn) | . | -7% | . | . | .
CC(C)n1c(SCC(=O)NC2CCCCC2)nnc1-c1ccco1 | -2% | -2% | . | -3% | 0%
Cc1cc(N2CCOCC2)nc2ccc(NC(=O)CCC(=O)N3CCCCC3)cc12 | ? | ? | 8.9µM* | ? | 4µM*
O=C(Nc1ccc2ncccc2c1)c1cccc(Br)c1 | ? | 11µM* | . | ? | 2.5µM*
COc1ccccc1/C=N/Nc1nncc2ccccc12 | ? | 9.5µM* | 10µM* | ? | 3.5µM*
O=[N+]([O-])c1ccc2c(c1)nc1n2CCN(C2CCCCC2)C1 | ? | 15µM* | 14µM* | ? | 2.5µM*
CC(=O)NNc1ncnc2c1cnn2-c1ccc(C)c(Cl)c1 | 2% | 24µM* | 2% | 16% | 16%
CC(C)C(C(=O)Nc1ccc2c(c1)OCCOCCOCCOCCO2)N1C(=O)c2ccccc2C1=O (stereo not drawn) | -4% | 2% | -18% | 0% | 2%
Cc1ccc(Cl)cc1NC(=O)c1cc(S(=O)(=O)N2CCOCC2)cn1C | 0% | -2% | . | -1% | 5%
CN(C)S(=O)(=O)c1cccc(NC(=O)c2ccc(S(=O)(=O)N3CCCCC3)cc2)c1 | -1% | 5% | . | -3% | 0%
Cc1ccc(C2=CC(c3ccccc3C)n3c(nc4ccccc43)N2)cc1 (stereo not drawn) | . | 6µM* | . | . | .
Cc1ccnc(NC(=O)CNC(=O)c2sc3ccccc3c2Cl)c1 | 28% | 12µM* | . | 10µM* | 28%
O=C(c1ccccc1)c1cnc(Nc2ccccc2Cl)s1 | 1µM* | 1.9µM* | 20µM* | ? | 1.3µM*
Cc1c2ccccc2c(C)c2c1ccc1ccccc12 | 22% | 13µM* | 3% | 18µM* | ?
COc1cccc(-c2csc(NC(C)=O)n2)c1 | 4µM* | 15µM* | 28µM* | 10µM* | 4µM*
CCc1ccc(C(=O)NNC(=O)CN2C(=O)NC3(CCCC3)C2=O)cc1 | -4% | 15µM* | . | 5% | 0%
Cc1cc(N/N=C/c2ccc(N(C)C)cc2)nc(NCc2ccccc2)n1 | 2% | 11µM* | . | -12% | -12%
CCCNC(=O)c1csc(Nc2cccc3ccccc23)n1 | -1% | ? | . | -6% | -3%
C=C(C)CN=c1scc(C)n1/N=C/c1ccco1 | 6% | -10% | -8% | 4% | 11%
CC1(C)c2ccccc2-c2nc3ccccc3cc2C1O (stereo not drawn) | -5% | 15µM* | . | 0% | 4%
CC(=O)Nc1ccccc1C(=O)C(=O)Nc1cccc(Br)c1 | ? | -4% | 29% | 6% | 2.5µM*
O=S1(=O)C=C(Sc2nnc(-c3ccccc3)o2)c2ccccc21 | -26% | 30µM* | -57% | -7% | -41%
Clc1ccccc1CSc1nc2ccncc2[nH]1 | ? | 15µM* | 13µM* | 18µM* | 3.5µM*
CCc1cccc(NC(=O)C(c2ccccc2)N2Cc3ccccc3C2=O)c1 (stereo not drawn) | . | -10% | . | . | .
SMILES | NPC1 promoter act | FLuc counter | SMN2 splice up | ELG1 genotoxic | Rab9 promoter act
O=C(COc1ccc(Cl)cc1)Nc1ccc2c(c1)C(=O)NC2=O | -3% | -2% | . | -1% | 1%
Cc1ccc(-c2nnc(Nc3ccc4c(c3)OCO4)c3ccccc23)cc1S(=O)(=O)NC(C)C | 1% | 5.4µM* | 1% | -6% | -1%
CCOC(=O)NS(=O)(=O)c1ccc(CCNC(=O)c2cc(C)on2)cc1 | 0% | 0% | 10% | -5% | -6%
COc1ccc(-c2noc(CCCC(=O)O)n2)cc1 | -17% | 11µM* | 25% | -1% | -17%
CCN(CC(=O)Nc1ccc2c(c1)OCCO2)C(=O)/C=C/c1ccc(F)cc1 | 0% | 17µM* | 23% | ? | 27%
COc1cc(N2CCCC2)c(OC)cc1/C=c1/sc2nc3ccccc3n2c1=O | ? | ? | -39% | 1% | ?
CN(C)S(=O)(=O)c1ccc2nc(NC(=O)c3cccs3)sc2c1 | 1.4µM* | 1.2µM* | 11µM* | 2.3µM* | 0.89µM*
Nc1cc(N)cc(C(=O)OCC(=O)Nc2cc(S(=O)(=O)N3CCCCC3)ccc2Cl)c1 | -3% | 17µM* | -4% | -6% | -2%
CCC1=Nc2ccccc2-c2nnc(SC)nc2O1 | -5% | -2% | 2µM* | -8% | 3%
COc1ccc2c(c1OC)C(=O)N1N=C(c3ccc(-c4ccccc4)cc3)CC21 (stereo not drawn) | 4% | ? | -7% | 1% | -1%
CCOc1ccccc1CNC(=O)c1ccc2nc(N3CCC(C)CC3)sc2c1 | . | ? | -3% | . | .
O=C(N/N=C\c1cccnc1)c1ccc(Cl)cc1Cl | 0% | ? | . | 1% | 2%
CCOc1ccc(OCC)c(NC(=O)C2CCN(S(=O)(=O)c3ccc(Br)s3)CC2)c1 | . | 1% | -3% | . | .
CCN(CC)C(=O)CSc1nnc(-c2ccccc2)o1 | ? | ? | -16% | 16µM* | 3.5µM*
CC(C)COC(=O)n1ccc(C(=O)N2CCCCC2)n1 | 1% | 2% | -11% | -1% | 2%
CC(C)Sc1nc2ccsc2c(=O)[nH]1 | 1% | -17% | 12% | 3% | -4%
Brc1cc(Br)c2nc(-c3cccs3)ccc2c1 | 1% | 9.5µM* | 11µM* | 11µM* | ?
CC(=O)Nc1ccc(NC(=O)C2CCN(S(=O)(=O)c3ccc4c(c3)CCCC(=O)N4)CC2)cc1 | . | -1% | . | . | .
CCOC(=O)C1CCN(C(=O)CCCOc2ccccc2)CC1 | ? | 9.5µM* | 30% | ? | ?
CCc1ccc2oc(-c3ccc(OC)cc3)cc(=Nc3c(C)n(C)n(-c4ccccc4)c3=O)c2c1 | ? | 8.5µM* | -104% | -14% | ?
O=C(Nc1ccc(-c2nc3ccccc3s2)cc1)C1=COCCO1 | 0.089µM* | 0.11µM* | -27% | 0.26µM* | 0.4µM*
COc1ccc(S(=O)(=O)NCCS(=O)(=O)N2CCN(c3ccccc3)CC2)cc1C | . | -10% | . | . | .
CCCCn1c(N)c(N(C)C(=O)c2cc3c(s2)CCCCC3)c(=O)[nH]c1=O | -1% | -17% | . | 4% | 2%
COC(=O)c1c(N)sc(Cc2ccccc2)c1C | -2% | -6% | . | 0% | 1%
Fc1ccc(-c2csc(N3CCC(c4ccccc4)C3)n2)cc1 (stereo not drawn) | 3.2µM* | 2.4µM* | ? | 17% | 3.5µM*
CCc1ccc(-n2c(=O)c3c4c(sc3n(CC(=O)NCCCOC)c2=O)CCC4)cc1 | . | -10% | -2% | . | .
O=[N+]([O-])c1ccccc1OCCOc1ccccc1[N+](=O)[O-] | 3.5µM* | -8% | . | 11% | 2µM*
NC(Cc1cnc[nH]1)C(=O)Nc1ccc2ccccc2c1 (stereo not drawn) | . | . | 13µM* | . | .
O=S(=O)(Nc1cccc(-c2ccc(N3CCCCC3)nn2)c1)c1cccc(F)c1 | . | 2.4µM* | . | . | .
